Assay [1] is described as follows: Nuclear factor erythroid 2-related factor 2/antioxidant responsive element (Nrf2/ARE) small molecule agonists: qHTS cell viability counter screen in human keratinocytes (AID 1919968; active = well fitted curve in the direction sought with a large enough effect in the repeat runs; an effect the other way counts as inactive or inconclusive; note: nearly all actives have a fitted effect of over 55% in size; note: potency is the fitted concentration of half-maximal effect). In outline: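 Seed 1,500 KeratinoSens cells per well, then incubate 5 h at 37 C/5% CO2. Add compounds in DMSO and incubate 23 h. Add CellTiter-Fluor, wait 1 h and read fluorescence.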

Assay [2] concerns the target Gonadotropin-releasing hormone receptor (Homo sapiens) (UniProt P30968). Nature of the assay: Human gonadotropin-releasing hormone receptor (GnRHR) small molecule agonists, calcium flux assay in GnRHR-HEK293 cells (AID 1920063). Note: nearly all actives have a fitted effect of over 35% in size. In outline: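 Cells: HEK293 stably expressing human GnRHR. Steps: overnight (18 h) culture, 1 h calcium dye loading at 37 C, compound addition, kinetic fluorescence read at 480/540 nm. Each compound tested at 15 concentrations in triplicate.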
Background: Calcium flux is commonly read through the fluorescence of an indicator in the cells.

Assay [3] addresses KiSS-1 receptor (Homo sapiens) (UniProt Q969F8). Nature of the assay: Human kisspeptin (KISS1R) small molecule agonists, calcium flux assay in KISS1R-HEK293 cells (AID 1920064; active = well fitted curve in the direction sought with a large enough effect in the repeat runs; an effect the other way counts as inactive or inconclusive). Summed up:
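Cells plated and incubated 18 h; dye added, 1 h at 37 C; compounds in DMSO pinned in; signal read at 480/540 nm every second for 3 min. Each compound tested at 15 concentrations in triplicate.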

Assay [4] can be described thus: G protein-coupled receptor (GPCR) small molecule agonists, calcium flux assay: HEK293 wild type cell line counter screen (AID 1920065). In outline:
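Counter-screen of the Tox21 10K library for non-specific calcium release: dye-loaded cells received compounds in DMSO and were monitored by kinetic fluorescence (480/540 nm, 3 min). Fifteen concentrations, run in triplicate.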

Assay [5] in a line: p53 small molecule agonists, cell-based qHTS assay with human liver microsomes (AID 1963577).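 Note: p53 response element beta-lactamase reporter cells with liver microsomes plus NADPH.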 In outline: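 16 h, 37 C exposure of p53RE-bla cells to compounds with human liver microsomes and NADPH (0.5 mg/mL final each); detection via LiveBLAzer mixture, 2 h dark at room temperature.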
A general note: Quantitative high-throughput screening tests each substance at several concentrations.

Assay [6] in a line: p53 small molecule agonists, cell-based qHTS assay with rat liver microsomes (AID 1963578). In outline:
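With rat liver microsomes and NADPH present (0.5 mg/mL final each), p53RE-bla cells are treated with compound for 16 h at 37 C. LiveBLAzer detection mixture is then applied for 2 h at room temperature in the dark.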

Assay [7] in a line: p53 small molecule agonists, cell-based qHTS assay with human liver microsomes: qHTS cell viability counter screen (AID 1963579). Note: nearly all actives have a fitted effect of over 45% in size. In outline:
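In this multiplexed counter screen, the reporter plates were subsequently treated with CellTiter-Glo so that cell viability, reflected by luminescence, could be recorded for p53RE-bla cells dosed 16 h with compounds under microsomal activation (HLM and NADPH).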

Assay [8] in a line: p53 small molecule agonists, cell-based qHTS assay with rat liver microsomes: qHTS cell viability counter screen (AID 1963580). Note: nearly all actives have a fitted effect of over 45% in size. In outline: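 In HCT-116 cells carrying a p53 response element-bla reporter, compounds were metabolically activated in situ by rat liver microsomes with NADPH over 16 h. Cell ATP content then served as the cytotoxicity measure.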
Assay [9] in a line: p53 small molecule agonists, cell-based qHTS assay: qHTS cell viability counter screen (AID 1963581). Note: nearly all actives have a fitted effect of over 45% in size. Summed up:
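Cells: HCT-116 with p53 response element-driven beta-lactamase. Treatment: 16 h, 37 C, compounds in DMSO. Read: CellTiter-Glo luminescence after 30 min RT.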

Assay [10] can be described thus: cAMP Responsive Elements (CRE) small molecule agonists, cell-based qHTS assay (AID 1963590). Summed up:
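Agonist mode qHTS in CRE-bla HEK 293T cells: compounds dosed from DMSO for 3 h at 37 C/5% CO2, followed by LiveBLAzer B/G FRET substrate for 2 h at room temperature.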

A short description of assay [11]: cAMP Responsive Elements (CRE) small molecule antagonists, cell-based qHTS assay (AID 1963591; active = well fitted inhibition curve with a large enough effect in the signal ratio in the repeat runs, not every such curve was filed as active; the % refers to the signal ratio). In outline:
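Antagonist mode: test compounds are co-incubated with the adenylyl cyclase activator NKH477 (0.25 uM final) on CRE-bla HEK293T cells for 3 h at 37 °C, followed by LiveBLAzer substrate loading.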

Assay [12] addresses Beta-2 adrenergic receptor (Homo sapiens) (UniProt P07550). The assay is described as follows: Adrenergic beta2 receptor (ADRB2) small molecule antagonists, cell-based qHTS assay (AID 1963592). Note: nearly all actives have a fitted effect of over 50% in size. Note: potency is the fitted concentration of half-maximal effect. Summed up:
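Cells (CHO, stable ADRB2 overexpression) incubated 18-20hr at 37C; compounds added from DMSO; agonist mix (1nM isoproterenol, 100uM IBMX, 25uM Ro-20-1724) added; 0.5hr RT; d2-cAMP and anti-cAMP-cryptate added; 1hr RT; 665/615 nm read.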

Assay [13] shares this target. The assay is described as follows: Adrenergic beta2 receptor (ADRB2) small molecule agonists, cell-based qHTS assay (AID 1963593).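 Note: CHO cells stably overexpressing human ADRB2.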 Summed up:
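CHO cells stably over-expressing ADRB2 were plated overnight at 37C, then dosed with compounds plus a stimulation mix containing 100uM IBMX and 25uM Ro-20-1724 for 0.5hr at room temperature. cAMP was measured by HTRF competition, 1hr.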

Assay [14] deals with D(2) dopamine receptor (Homo sapiens) (UniProt P14416). The assay is described as follows: Dopamine D2 receptor (DRD2) small molecule antagonists, cell-based qHTS assay (AID 1963595; active = well fitted inhibition curve with a large enough effect in the signal ratio in the repeat runs, with a control signal flat; the % refers to the signal ratio; note: potency is the fitted concentration of half-maximal effect). In outline: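 HEK293 cells stably expressing DRD2 were preincubated with 0.1 mM Ro20-1724, then with compound for 10 min at room temperature. Cells were stimulated with 200 nM NKH477 plus 12 nM quinpirole for 30 min, and cAMP was read by HTRF.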
D(2) dopamine receptor (Homo sapiens), sequence (P14416 whole entry, looked up): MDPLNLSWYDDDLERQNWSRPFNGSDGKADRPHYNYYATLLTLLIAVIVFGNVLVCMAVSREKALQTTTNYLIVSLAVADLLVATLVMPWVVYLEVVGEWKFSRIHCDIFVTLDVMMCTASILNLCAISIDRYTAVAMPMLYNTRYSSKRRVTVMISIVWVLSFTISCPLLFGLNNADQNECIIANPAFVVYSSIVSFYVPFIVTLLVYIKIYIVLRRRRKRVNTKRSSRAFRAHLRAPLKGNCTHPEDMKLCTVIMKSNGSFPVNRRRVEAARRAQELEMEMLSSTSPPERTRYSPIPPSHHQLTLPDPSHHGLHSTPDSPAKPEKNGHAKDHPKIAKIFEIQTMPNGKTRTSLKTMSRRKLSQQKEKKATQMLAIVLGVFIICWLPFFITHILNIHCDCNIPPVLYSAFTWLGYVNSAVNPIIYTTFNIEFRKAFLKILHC

Assay [15] can be described thus: p53 small molecule agonists, cell-based qHTS assay (AID 1963582; active = well fitted activation curve with a large enough effect in the signal ratio in the repeat runs, not every such curve was filed as active; the % refers to the signal ratio). Summed up: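 Quantitative HTS in p53RE-bla cells: after a 5 h settling period, compounds delivered in DMSO were left on cells for 16 h at 37 C, and reporter induction was measured as fluorescence following 2 h substrate loading.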
Assay [16] has as its target 5-hydroxytryptamine receptor 2A (Homo sapiens) (UniProt P28223). Nature of the assay: 5-hydroxytryptamine receptor 2A (HTR2A) small molecule antagonists, cell-based qHTS assay (AID 1963586). Note: nearly all actives have a fitted effect of over 45% in size. In outline: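 Antagonist-mode intracellular calcium assay: DOI (4 nM) added after 5 min compound pre-incubation at room temperature to dye-loaded HTR2A-CHO cells. Fluorescence followed for 3 min, sampled every second.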

Assay [17] has the same target. Nature of the assay: 5-hydroxytryptamine receptor 2A (HTR2A) small molecule agonists, cell-based qHTS assay (AID 1963587). Note: nearly all actives have a fitted effect of over 30% in size. Summed up: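 HTR2A-CHO cells, plated 18 h at 37 C/5% CO2, dye-loaded 1 h at 37 C; compounds in DMSO added by pin tool (agonist mode). Intracellular calcium flux read as kinetic fluorescence on FDSS over 2 min at 1 s intervals.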
Assay [18] has as its target Muscarinic acetylcholine receptor M1 (Homo sapiens) (UniProt P11229). The assay is described as follows: Cholinergic receptor muscarinic 1 (CHRM1) small molecule antagonists, cell-based qHTS assay (AID 1963588). Note: nearly all actives have a fitted effect of over 40% in size. Note: potency is the fitted concentration of half-maximal effect. Summed up: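 CHRM1-CHO calcium-flux assay, antagonist mode. Cells were seeded 18 h, dye-loaded 1 h at 37 C and given compound for 5 min at RT, then acetylcholine was added at 50nM. FDSS fluorescence was read 3 min; 15 concentrations, three runs.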

The target is the same in assay [19]. Nature of the assay: Cholinergic receptor muscarinic 1 (CHRM1) small molecule agonists, cell-based qHTS assay (AID 1963589). Note: nearly all actives have a fitted effect of over 35% in size. In outline:
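Agonist-mode qHTS in CHO cells stably carrying human muscarinic M1. Intracellular calcium is tracked by fluorescence every second after compound transfer; each compound runs at 15 concentrations in three independent runs.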

Assay [20] has as its target D(2) dopamine receptor (Homo sapiens) (UniProt P14416). Nature of the assay: Dopamine D2 receptor (DRD2) small molecule agonists, cell-based qHTS assay (AID 1963594). Note: nearly all actives have a fitted effect of over 35% in size. Summed up:
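HEK293 cells stably expressing DRD2 were cultured 24 h at 37 C, then given Ro20-1724 (0.1 mM final) and compounds for 10 min at room temperature. NKH477 (200nM) was then added for 30 min. cAMP was read by HTRF.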

This is an account of results in PubChem BioAssay (Tox21).

The structures appear in SMILES notation. “And” between values parts separate entries of the source, which are not always exact repeats. Identical values can stand only once. Records with an inconclusive call do not appear. A structure can be active in one record and inactive in another. The source made the active and inactive calls. Unless noted, calls come from the whole dose curve.

5-hydroxytryptamine receptor 2A (Homo sapiens), sequence (P28223 whole entry, looked up): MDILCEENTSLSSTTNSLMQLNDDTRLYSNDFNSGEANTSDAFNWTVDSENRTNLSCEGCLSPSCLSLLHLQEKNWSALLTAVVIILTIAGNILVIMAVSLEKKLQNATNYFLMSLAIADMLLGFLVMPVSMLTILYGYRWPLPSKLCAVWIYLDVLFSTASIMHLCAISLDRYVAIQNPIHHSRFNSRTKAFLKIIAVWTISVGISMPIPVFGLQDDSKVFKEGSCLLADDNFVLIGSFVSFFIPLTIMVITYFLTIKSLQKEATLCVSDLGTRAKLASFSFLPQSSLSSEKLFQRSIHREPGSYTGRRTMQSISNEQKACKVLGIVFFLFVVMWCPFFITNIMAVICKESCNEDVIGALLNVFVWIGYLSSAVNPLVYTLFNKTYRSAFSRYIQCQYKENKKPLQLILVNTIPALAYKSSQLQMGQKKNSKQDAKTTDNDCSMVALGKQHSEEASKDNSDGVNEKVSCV
Beta-2 adrenergic receptor (Homo sapiens), sequence (P07550 whole entry, looked up): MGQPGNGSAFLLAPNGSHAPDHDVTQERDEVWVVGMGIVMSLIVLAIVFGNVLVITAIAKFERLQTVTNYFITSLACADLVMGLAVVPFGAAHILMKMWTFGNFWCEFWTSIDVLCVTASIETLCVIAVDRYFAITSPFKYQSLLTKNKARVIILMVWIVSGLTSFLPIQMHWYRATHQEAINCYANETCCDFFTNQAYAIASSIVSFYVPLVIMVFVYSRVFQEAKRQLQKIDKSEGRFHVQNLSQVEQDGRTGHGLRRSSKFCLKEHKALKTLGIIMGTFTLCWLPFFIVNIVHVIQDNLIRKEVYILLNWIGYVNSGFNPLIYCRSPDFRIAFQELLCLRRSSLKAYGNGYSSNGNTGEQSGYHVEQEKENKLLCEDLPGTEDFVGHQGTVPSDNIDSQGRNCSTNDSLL
KiSS-1 receptor (Homo sapiens), sequence (Q969F8 whole entry, looked up): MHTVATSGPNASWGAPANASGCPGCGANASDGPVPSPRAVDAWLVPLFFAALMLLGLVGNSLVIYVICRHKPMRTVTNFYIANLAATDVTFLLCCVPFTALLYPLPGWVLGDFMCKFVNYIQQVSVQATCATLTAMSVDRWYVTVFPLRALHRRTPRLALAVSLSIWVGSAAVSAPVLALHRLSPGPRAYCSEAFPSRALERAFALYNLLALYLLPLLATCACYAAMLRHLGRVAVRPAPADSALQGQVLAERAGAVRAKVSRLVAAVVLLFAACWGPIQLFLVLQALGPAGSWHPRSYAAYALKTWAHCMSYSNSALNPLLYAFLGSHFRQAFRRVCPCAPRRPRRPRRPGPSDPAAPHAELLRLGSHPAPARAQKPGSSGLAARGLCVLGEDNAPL
Gonadotropin-releasing hormone receptor (Homo sapiens), sequence (P30968 whole entry, looked up): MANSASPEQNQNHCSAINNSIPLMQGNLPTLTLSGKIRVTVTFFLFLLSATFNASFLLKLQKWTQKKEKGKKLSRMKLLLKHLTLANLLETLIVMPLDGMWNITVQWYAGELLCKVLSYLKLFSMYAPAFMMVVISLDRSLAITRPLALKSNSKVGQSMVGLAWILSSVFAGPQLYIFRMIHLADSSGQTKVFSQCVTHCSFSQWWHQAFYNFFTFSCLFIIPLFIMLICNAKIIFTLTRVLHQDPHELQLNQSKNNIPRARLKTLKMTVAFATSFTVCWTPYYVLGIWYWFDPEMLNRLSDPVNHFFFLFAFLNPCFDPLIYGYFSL
Muscarinic acetylcholine receptor M1 (Homo sapiens), sequence (P11229 whole entry, looked up): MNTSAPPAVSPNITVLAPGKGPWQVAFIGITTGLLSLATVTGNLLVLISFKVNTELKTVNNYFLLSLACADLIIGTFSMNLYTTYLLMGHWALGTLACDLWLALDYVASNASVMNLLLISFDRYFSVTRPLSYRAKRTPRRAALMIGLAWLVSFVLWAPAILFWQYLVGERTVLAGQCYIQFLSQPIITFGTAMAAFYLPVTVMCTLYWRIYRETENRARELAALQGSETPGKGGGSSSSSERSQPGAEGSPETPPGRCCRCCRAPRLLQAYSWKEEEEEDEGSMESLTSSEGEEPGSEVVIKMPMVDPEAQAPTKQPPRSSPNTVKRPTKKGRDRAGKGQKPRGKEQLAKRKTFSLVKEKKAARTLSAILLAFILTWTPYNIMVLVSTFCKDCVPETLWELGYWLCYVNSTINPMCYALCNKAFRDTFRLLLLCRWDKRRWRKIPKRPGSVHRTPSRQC

Turning to `CC/C(=C(/CC)c1ccc(O)cc1)c1ccc(O)cc1`, the Potency in [1] is 42.9 µM (active) and 61.1 µM (active). The Potency entry in assay [2], in assay [3], in assay [4], in assay [5], in assay [6] and in [7] was “inactive” throughout. The Potency entry in [8], in [9], in [10], in assay [11], in [12] and in assay [13] was “inactive” throughout. Besides, the Potency entry in [14] was “inactive”.

With `O=C(Nc1ccc(Cl)cc1)Nc1ccc(Cl)c(Cl)c1`, the Potency result in assay [1], in assay [2], in [3], in [4], in assay [5] and in [6] was “inactive” throughout. Moreover, the Potency result in assay [7], in [9], in assay [15], in assay [16], in assay [17] and in [18] was “inactive” each time. In addition, the Potency entry in assay [19], in [11] and in assay [20] was “inactive” in each case. Further, the Potency was 68.2 µM (active) and 54.5 µM (active) in [12]; 48.6 µM (active) and inactive in assay [14].

On to `C[C@@H]1CCC[C@H](C)N1CCCC(O)(c1ccccc1)c1ccccn1` (stereo not given in full), for which the Potency result in [1], in [2], in [3], in assay [4], in assay [5] and in [6] was “inactive” throughout. Also, the Potency result in [7], in assay [8], in [9], in [15], in assay [17] and in assay [18] was “inactive” throughout. The Potency entry in [19], in assay [10], in assay [11], in assay [12], in assay [13] and in assay [20] was “inactive” each time. In assay [14], the Potency entry was “inactive”.

Regarding `O`, the Potency entry in assay [1], in assay [2], in [3], in [4], in assay [5] and in [6] was “inactive” in each case. Besides, the Potency entry in [7], in assay [8], in assay [9], in assay [15], in [12] and in assay [13] was “inactive” each time. The Potency entry in assay [20] and in assay [14] was “inactive” in each case.

Regarding `COc1ccc(Cl)cc1C`, the Potency result in assay [1], in [2], in [3], in [4], in [5] and in assay [6] was “inactive” each time. The Potency result in assay [7], in assay [8], in [9], in assay [15], in assay [16] and in [17] was “inactive” in each case. The Potency result in assay [19], in [10], in [11], in [12], in [13] and in assay [20] was “inactive” in each case. The Potency result in assay [14] is “inactive”.

Take `C=CCOc1cc(Cl)ccc1C(=O)NCCN(CC)CC`: the Potency entry in [1], in [2], in assay [3], in assay [4], in [5] and in assay [6] was “inactive” in each case. The Potency result in [7], in assay [8], in assay [15], in assay [16], in assay [17] and in [19] was “inactive” throughout. For the same compound, the Potency result in assay [10], in [11] and in [20] was “inactive” throughout. In [18], the Potency was 4.6 µM (active).

`CC(=O)NC(Cc1ccccc1)C(=O)O` (stereo not given): the Potency result in [1], in assay [2], in assay [3], in assay [4], in assay [5] and in assay [6] was “inactive” in each case. Moreover, the Potency entry in [7], in assay [8], in assay [9], in assay [15], in assay [16] and in assay [17] was “inactive” each time. The Potency entry in assay [18], in assay [19], in assay [10], in assay [13], in [20] and in assay [14] was “inactive” each time.

As to `CC/C=C\CC1=C(C)CCC1=O`, the Potency entry in assay [1], in assay [2], in assay [3], in assay [4], in assay [5] and in assay [6] was “inactive” in each case. The Potency result in assay [7], in assay [8], in assay [9], in [15], in assay [16] and in [17] was “inactive” throughout. Also, the Potency result in assay [18], in assay [19], in assay [11], in assay [12], in [20] and in [14] was “inactive” each time.
